Inconclusive results are not listed. The source made the active and inactive calls. Unless noted, calls follow the shape of the dose curve; as a rule, active = well fitted curve in the direction sought with a large enough effect in the repeat runs; inconclusive = weak or mixed curves; inactive = no such curve, though single readings can be large; an effect the other way counts as inactive or inconclusive.
Assays:
[1] = qHTS assay to identify small molecule agonists of the peroxisome proliferator-activated receptor delta (PPARd) signaling pathway - cell viability counter screen (AID 743211); also: nearly all actives have a fitted effect of over 55% in size
How it was run: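 Following 5 h plating at 37 C and 5% CO2, PPARd UAS-bla HEK293H cells took up test compounds for 17 h. Viability was quantified by luminescence 30 min after CellTiter-Glo addition at room temperature.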

[2] = target: Peroxisome proliferator-activated receptor delta (Homo sapiens) (UniProt Q03181); assay: qHTS assay to identify small molecule agonists of the peroxisome proliferator-activated receptor delta (PPARd) signaling pathway (AID 743212; calls by dose curve)
Sequence of Peroxisome proliferator-activated receptor delta (Homo sapiens) (Q03181 whole entry, looked up): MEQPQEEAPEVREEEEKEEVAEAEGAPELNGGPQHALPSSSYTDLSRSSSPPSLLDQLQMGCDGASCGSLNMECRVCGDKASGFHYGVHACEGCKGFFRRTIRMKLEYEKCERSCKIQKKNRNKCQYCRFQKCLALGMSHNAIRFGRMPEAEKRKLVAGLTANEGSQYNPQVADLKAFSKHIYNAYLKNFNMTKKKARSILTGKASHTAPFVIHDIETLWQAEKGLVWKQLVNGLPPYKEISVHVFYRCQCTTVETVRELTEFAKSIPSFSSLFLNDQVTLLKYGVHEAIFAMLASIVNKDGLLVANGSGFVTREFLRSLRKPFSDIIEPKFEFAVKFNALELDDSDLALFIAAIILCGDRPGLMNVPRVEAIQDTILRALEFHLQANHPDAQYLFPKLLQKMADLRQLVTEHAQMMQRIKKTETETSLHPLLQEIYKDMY
How it was run: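 Steps: seed PPARd-bla HEK293H cells; incubate 5 h, 37 C, 5% CO2; add compounds in DMSO; incubate, 37 C; add LiveBLAzer B/G FRET substrate; hold 2 h at room temperature; measure fluorescence.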

[3] = qHTS assay to identify small molecule antagonists of the peroxisome proliferator-activated receptor delta (PPARd) signaling pathway - cell viability counter screen (AID 743213); also: nearly all actives have a fitted effect of over 50% in size
How it was run: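 Luminescence from CellTiter-Glo, added after the bla read and incubated 30 min at room temperature, gives viability of HEK293H PPARd-bla cells exposed to compounds for 17 h at 37 C with 300 nM L165041.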

[4] = target: Peroxisome proliferator-activated receptor delta (Homo sapiens) (UniProt Q03181); assay: qHTS assay to identify small molecule antagonists of the peroxisome proliferator-activated receptor delta (PPARd) signaling pathway (AID 743215; active = well fitted inhibition curve with a large enough effect in the signal ratio in the repeat runs, not every such curve was filed as active; the % refers to the signal ratio;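 also: cells stimulated with agonist L165041 at 300 nM final during compound exposure; series mostly up to about 62 µM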)
How it was run: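 Cells: HEK293H with a UAS-driven beta-lactamase reporter responsive to PPARd. Compounds were co-added with L165041 (300 nM, final) and incubated 17 h at 37 C before a 2 h room-temperature FRET substrate step and fluorescence reading.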

[5] = target: Bile acid receptor (Homo sapiens) (UniProt Q96RI1); assay: qHTS assay to identify small molecule antagonists of the farnesoid-X-receptor (FXR) signaling pathway (AID 743217; active = well fitted inhibition curve with a large enough effect in the signal ratio in the repeat runs, not every such curve was filed as active; the % refers to the signal ratio)
Sequence of Bile acid receptor (Homo sapiens) (Q96RI1 whole entry, looked up): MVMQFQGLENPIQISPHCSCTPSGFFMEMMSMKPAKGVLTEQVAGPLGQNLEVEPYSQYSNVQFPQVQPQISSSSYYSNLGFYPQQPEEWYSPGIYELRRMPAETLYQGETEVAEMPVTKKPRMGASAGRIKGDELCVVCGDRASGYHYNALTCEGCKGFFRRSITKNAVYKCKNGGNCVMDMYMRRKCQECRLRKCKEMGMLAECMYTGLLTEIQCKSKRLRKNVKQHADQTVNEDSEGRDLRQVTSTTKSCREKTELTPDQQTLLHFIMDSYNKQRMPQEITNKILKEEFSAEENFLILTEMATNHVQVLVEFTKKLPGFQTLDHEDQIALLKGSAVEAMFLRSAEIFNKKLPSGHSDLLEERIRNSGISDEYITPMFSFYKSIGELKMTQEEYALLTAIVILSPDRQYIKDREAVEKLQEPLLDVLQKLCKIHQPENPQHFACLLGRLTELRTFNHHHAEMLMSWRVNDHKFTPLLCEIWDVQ
How it was run: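 Cells carrying a UAS-driven beta-lactamase reporter (GeneBLAzer FXR-UAS-bla HEK 293T) were plated and rested 5 h at 37 °C. Compounds in DMSO were added alongside chenodeoxycholic acid agonist at 50 uM final and left 16 h at 37 °C before FRET substrate readout.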

[6] = qHTS assay to identify small molecule agonists of the farnesoid-X-receptor (FXR) signaling pathway - cell viability counter screen (AID 743218); also: nearly all actives have a fitted effect of over 45% in size
How it was run: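 Cells were seeded, left 5 h at 37 C and 5% CO2, then dosed with compound in DMSO for 16 h. After the beta-lactamase FRET read, CellTiter-Glo was added and luminescence measured 30 min later.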

[7] = target: Bile acid receptor (Homo sapiens) (UniProt Q96RI1); assay: qHTS assay to identify small molecule agonists of the farnesoid-X-receptor (FXR) signaling pathway (AID 743220; active = well fitted activation curve with a large enough effect in the signal ratio in the repeat runs, not every such curve was filed as active; the % refers to the signal ratio)
How it was run: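 FXR-UAS-bla HEK 293T cells carrying a UAS-driven beta-lactamase reporter were plated for 5 h at 37C/5% CO2, then exposed to DMSO-dissolved Tox21 10K compounds for 16 h at 37C. A LiveBLAzer B/G FRET substrate was loaded for 2 h at room temperature before fluorescence reading.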

[8] = qHTS assay to identify small molecule antagonists of the farnesoid-X-receptor (FXR) signaling pathway - cell viability counter screen (AID 743221; active = well fitted cell-killing curve with a large enough effect in the repeat runs, not every such curve was filed as active; also: nearly all actives have a fitted effect of over 50% in size)
How it was run: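 Compound effects on cell number were measured as CellTiter-Glo luminescence in HEK 293T cells expressing FXR-UAS-bla, after 16 h at 37 C with 50 uM CDCA (final).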

[9] = qHTS assay to identify small molecule agonists of the vitamin D receptor (VDR) signaling pathway - cell viability counter screen (AID 743224); also: series mostly up to about 63 µM; nearly all actives have a fitted effect of over 50% in size
How it was run: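 Cells: VDR-bla, 2,000/well, settled 4 h. Treatment: compounds in DMSO, 16 h, 37C/5% CO2. Readout: CellTiter-Glo luminescence after 30 min RT.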

[10] = qHTS assay to identify small molecule antagonists of the vitamin D receptor (VDR) signaling pathway - cell viability counter screen (AID 743225); also: nearly all actives have a fitted effect of over 50% in size
How it was run: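 In this counter screen, VDR-bla HEK 293T cells receive test compound plus 3 nM final calcitriol for 16 h at 37C. Room-temperature steps of 2 h with the beta-lactamase substrate, then 30 min with CellTiter-Glo, precede the luminescence read.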

[11] = qHTS assay to identify small molecule agonists of the NFkB signaling pathway (AID 1159509; active = well fitted curve in the direction sought with a large enough effect in the signal ratio in the repeat runs, not every such curve was filed as active; the % refers to the signal ratio; also: series mostly up to about 61 µM)
How it was run: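 Beta-lactamase reporter assay run in quantitative high-throughput format on an NF-kB-responsive ME-180 line, with 5 hr compound treatment and a FRET-based blue/green fluorescence readout.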

[12] = qHTS assay to identify small molecule agonists of the NFkB signaling pathway - cell viability counter screen (AID 1159515; calls by dose curve; also: series mostly up to about 61 µM; nearly all actives have a fitted effect of over 55% in size)
How it was run: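 Cells are seeded (2,000 NFkB-bla ME-180 per well), rested overnight, and dosed with DMSO-dissolved compounds for 5 hr at 37 C. Viability is then read by CellTiter-Glo luminescence after 30 min at room temperature.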

[13] = qHTS assay to identify small molecule agonists of the endoplasmic reticulum stress response signaling pathway (AID 1159516; active = well fitted activation curve with a large enough effect in the signal ratio in the repeat runs, not every such curve was filed as active; the % refers to the signal ratio)
How it was run: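 Cells are seeded at 1,500 per well and incubated overnight. Compounds in DMSO are added for 5 hr at 37 C, then beta-lactamase FRET substrate for 2 hr at room temperature, and fluorescence at 460 and 530 nm is measured.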

[14] = qHTS assay to identify small molecule antagonists of the retinoid-related orphan receptor gamma (ROR-gamma) signaling pathway - cell viability counter screen (AID 1159520); also: nearly all actives have a fitted effect of over 50% in size
How it was run: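 Cytotoxicity was read from cellular ATP (CellTiter-Glo luminescence) after 16 hr at 37 C with 1 uM doxycycline induction. The inducer was added 2 hr after compound transfer to Tet-on ROR gamma CHO cells.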

[15] = target: Nuclear receptor ROR-gamma (Homo sapiens) (UniProt P51449); assay: qHTS assay to identify small molecule antagonists of the retinoid-related orphan receptor gamma (ROR-gamma) signaling pathway (AID 1159521)
How it was run: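 Screening format: cell-based luciferase reporter in CHO cells with doxycycline-inducible RORγ. Compound pre-exposure lasts 2 h, doxycycline is 1 uM final, induction runs 16 h at 37 C, and ONE-Glo luminescence is read.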

[16] = qHTS assay to identify small molecule agonists of the AP-1 signaling pathway - cell viability counter screen (AID 1159525; calls by dose curve; also: nearly all actives have a fitted effect of over 55% in size)
How it was run: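 Intracellular ATP by Cell Titer Glo luminescence (30 min, RT) in the same ME-180 AP-1-bla wells after the 5 h compound exposure at 37 °C. Normalised to tetra n-octyl ammonium bromide and DMSO controls.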

[17] = qHTS assay to identify small molecule agonists of the AP-1 signaling pathway (AID 1159526; calls by dose curve)
[18] = target: Vitamin D3 receptor (Homo sapiens) (UniProt P11473); assay: qHTS assay to identify small molecule antagonists of the vitamin D receptor (VDR) signaling pathway (AID 743223; active = well fitted inhibition curve with a large enough effect in the signal ratio in the repeat runs, not every such curve was filed as active; the % refers to the signal ratio)
Sequence of Vitamin D3 receptor (Homo sapiens) (P11473 whole entry, looked up): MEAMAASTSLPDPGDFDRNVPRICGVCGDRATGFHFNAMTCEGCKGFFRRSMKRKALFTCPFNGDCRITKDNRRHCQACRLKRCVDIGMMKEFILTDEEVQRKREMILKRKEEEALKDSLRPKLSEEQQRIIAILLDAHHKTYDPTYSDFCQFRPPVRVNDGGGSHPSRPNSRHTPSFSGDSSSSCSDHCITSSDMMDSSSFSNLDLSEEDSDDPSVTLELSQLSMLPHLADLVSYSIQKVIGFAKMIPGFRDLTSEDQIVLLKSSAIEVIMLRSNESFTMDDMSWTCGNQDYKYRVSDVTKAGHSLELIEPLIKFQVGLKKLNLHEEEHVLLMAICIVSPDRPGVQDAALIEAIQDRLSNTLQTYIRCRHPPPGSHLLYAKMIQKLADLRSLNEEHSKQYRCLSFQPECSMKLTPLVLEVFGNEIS
How it was run: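 Beta-lactamase activity in VDR-bla cells is measured by FRET substrate fluorescence (2 h, room temperature) after cells spend 16 h at 37C with test compound and 3 nM final 1alpha,25-dihydroxyvitamin D3.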

[19] = target: Vitamin D3 receptor (Homo sapiens) (UniProt P11473); assay: qHTS assay to identify small molecule agonists of the vitamin D receptor (VDR) signaling pathway (AID 743222; calls by dose curve)
How it was run: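 Cells carrying a VDR-driven beta-lactamase reporter are seeded at 2,000 per well and rested 4 h. Compounds in DMSO are added for 16 h at 37C, and FRET substrate fluorescence is measured after 2 h at room temperature.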

Measured: Potency

CCCCCCCCCCCCCCCC(=O)OCC
not listed: [18] | [19]
inactive: all other assays above

CC1CCc2nccnc21 (centres undefined)
not listed: [3] | [5] | [7] | [19]
inactive: all other assays above

O=C(O)CCC(=O)OC[C@@H](NC(=O)C(Cl)Cl)[C@H](O)c1ccc([N+](=O)[O-])cc1
not listed: [5] | [7] | [18] | [19]
inactive: all other assays above

CCC(CO)(CO)CO
not listed: [18] | [19]
inactive: all other assays above

CC(=O)Oc1cccc(O)c1
not listed: [2] | [4] | [19]
inactive: all other assays above

Oc1ccc2c(c1)Cc1ccccc1-2
not listed: [2] | [5] | [7] | [9] | [19]
inactive: all other assays above

C=C(C)C(=O)OCCC(F)(F)C(F)(F)C(F)(F)C(F)(F)C(F)(F)C(F)(F)F
not listed: [2] | [4] | [10]
inactive: all other assays above

O=C(c1ccccc1)c1ccc(O)cc1
not listed: [3]
inactive: all other assays above

c1ccc(CNc2ncnc3c2ncn3C2CCCCO2)cc1 (centres undefined)
not listed: [3] | [6] | [7] | [18]
inactive: all other assays above

CN1C(CSCC(F)(F)F)Nc2cc(Cl)c(S(N)(=O)=O)cc2S1(=O)=O (centres undefined)
not listed: [4] | [5] | [7]
inactive: all other assays above

Cc1ccc(S(=O)(=O)NC(=O)NC2CCCCC2)cc1
not listed: [5] | [7] | [18] | [19]
inactive: all other assays above

CCOC(=O)C(C)O (centres undefined)
not listed: [18] | [19]
inactive: all other assays above

O=C1[C@@H]2[C@H]3CC[C@H](C3)[C@@H]2C(=O)N1CCCCN1CCN(c2ncccn2)CC1
not listed: [5] | [7] | [10] | [18]
inactive: all other assays above

O=C(c1ccccc1)C1CCC1
not listed: [4] | [5] | [7] | [19]
inactive: all other assays above

CCSC(=O)N(CC)CC
not listed: [4] | [5] | [7]
inactive: all other assays above

C/C(C=O)=C\c1ccccc1
not listed: [5] | [7]
inactive: all other assays above
